Test results as given in PubChem BioAssay (EPA / NIEHS).
Calls of active or inactive are those of the source. Rule for the calls: active = hit-call score of the fitted dose curve at least 0.9, where 1 is the maximum; inactive = score below 0.9.

test: CCTE_Shafer_MEA_dev_correlation_coefficient_mean: CCTE's Neural Network Formation Assay for Mean Correlation Coefficient, Shafer Lab (AID 2284093);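 for AC50: well mean pairwise spike train correlation integrated as AUC over recording days 5 to 12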
Procedure: CCTE_Shafer_MEA_dev assay is conducted using Axion Biosystems 48 well microelectrode array (MEA) plates and Maestro recording system. Each well of the MEA plate contains a grid of 16 microelectrodes embedded in the culture surface. Electrically active cells, such as neurons, can be cultured over the electrodes, and electrical activity in these cells can be recorded extracellularly. The spontaneous firing of neurons is captured from each electrode on a microsecond timescale providing both temporally and spatially precise data. […] The CCTE_Shafer_MEA_dev assay uses primary cultures of rat cortical neurons. Recordings are made on days post-plating 5, 7, 9 and 12. As these cultures mature over time, neural networks develop functional activity and form cohesive networks in which electrical activity can be highly coordinated. CCTE_Shafer_MEA_dev_correlation_coefficient_mean is 1 of 19 assay components of the CCTE_Shafer_MEA_dev assay. It measures the correlation coefficent of spikes (action potential firings) between every pair of electrodes in a well during a recording in a microelectrode array (MEA) using Axion Biosystems Maestro 768 channel amplifier with the AxIS adaptive spike detector. The pairwise correlations are averaged across active electrodes to report a well-mean value. To collapse across multiple recordings made on days post-plating 5, 7, 9 and 12, the trapezoidal area-under-the-curve of the component is calculated.Data from the assay component CCTE_Shafer_MEA_dev_correlation_coefficient_mean was analyzed into 1 assay endpoint. This assay endpoint, CCTE_Shafer_MEA_dev_correlation_coefficient_mean, was analyzed in the negative analysis fitting direction relative to DMSO as the negative control and baseline of activity. Using a type of functional reporter, gain or loss-of-signal activity can be used to understand electrical activity.
On the day prior to culture, each well was coated thoroughly with 150 uL of 0.05% polyethyleneimine (PEI, Sigma Cat P3143) in 50 mM HEPES (Sigma Cat H7523) at a pH of 8. The plate was incubated at 37C for one hour. PEI was rinsed out with 500 uL of sterile water three times. Plates were stored at 4C until the day of culture. This culture was plated at a seeding density of 1.5 x 10^5 cells/well on a 48-well MEA plate, prepared as described above. Cells were administered via a 25 uL media/laminin ([…]; Sigma Cat L2020-1MG) drop directly onto the microelectrode array, as adding the cells with the laminin results in better attachment than pre-coating with laminin. After 2 hours, an additional 475 uL of cortical media was added and the cells returned to the incubator. Exposure starts at day 0 of plating and is continued over twelve days of network development until the experiment is terminated. Cells are fed with fresh medium on DIV 5 and 9, following the recordings on those days. The entire volume of media in the well is exchanged and any vehicle or compound treatment is renewed. Complete details are found in OP-NHEERL/ISTD/SBB/TJS/2015-03-r0 (available on request, email shafer.tim@epa.gov). Measurement of the electrical activity is non-invasive, and recordings can be made from the same plate over multiple different days of the culture. In cortical neurons, this allows for the measurement of extracellular action potentials over the period during which networks form in the MEA plate.

SMILES | outcome | AC50
Brc1cc(Br)c(Oc2cc(Br)c(Br)cc2Br)cc1Br | inactive | 
CC(CNC(=S)[S-])NC(=S)[S-].[Zn+2] (stereo not drawn) |  | 19.7 µM (active)
Cc1[nH]n(C)c(=O)c1C(=O)c1ccc(C(F)(F)F)cc1S(C)(=O)=O | inactive | 
c1cc2c3c(c1)ccc1cccc(c13)C2 | inactive | 
O=C1CC2(CCCC2)CC(=O)N1CCCCN1CCN(c2ncccn2)CC1 |  | 25 µM (active)
CC(=O)N[C@@H](CC(=O)O)C(=O)O | inactive | 
C[C@@H]1CCO[C@H]2Cn3cc(C(=O)NCc4ccc(F)cc4F)c(=O)c(O)c3C(=O)N12 |  | 1.52 µM (active)
CC(C)O | inactive | 
[O]=[V]([OH])([OH])[OH] |  | 13.6 µM (active)
C[C@@H]1CC[C@@H](C(C)(C)O)[C@H](O)C1 | inactive | 
c1ccc2c(c1)ccc1c3ccccc3ccc21 | inactive | 
CCCCCC(C)(CC)C(=O)NC (stereo not drawn) | inactive | 
CCc1ccccc1 | inactive | 
BrC1CC(Br)CC(Br)CC(Br)CC(Br)CC(Br)C1 (stereo not drawn) |  | 2.92 µM (active)
CN(C)CCCn1cc(C2=C(c3c[nH]c4ccccc34)C(=O)NC2=O)c2ccccc21 |  | 3.16 µM (active) [middle of 4 runs]
F | inactive | 
CCCCCC=C(C)C(CC)CCO (stereo not drawn) | inactive | 
CC(C)c1nn(C(=O)NC(C)(C)C)c(=O)n1N | inactive | 
